Assay results: PubChem BioAssay AID1159580 (chemical genetic matrix, 2015)
Values joined by “and” are separate entries in the source; they are usually repeats but may differ in a detail not shown here. Equal values may be shown once. The campaign covered roughly 5,500 compounds. About 2,000 (36%) were called active. Roughly 18% stayed inconclusive and do not appear here. Cut-off read from the data, not from the text of the source: active = normalized growth mostly below about 0.91 (no sharp cut-off); inconclusive = no clear call, values can overlap the other calls; inactive = mostly above about 0.92. This is one part of the list.

Assay: chemical genetic growth profiling, strain panel (AID 1159580);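 note: tested at 20 µM; growth read once vehicle control cultures reached saturation at 30 °C; 1 = growth at the plate median or of vehicle wells; lower values mean less growth of the strain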
Conditions: S. cerevisiae deletion strains, growth OD

Measured: normalized growth

COc1ccc(-c2cc(C(F)F)nn2-c2ccc(S(N)(=O)=O)cc2)cc1F
inactive: locus YAL013W, strain DEP1, stronger effect = lower value 1 | locus YAL021C, strain ccr4, stronger effect = lower value 0.991 | locus YAL026C, strain drs2, stronger effect = lower value 1.02 | locus YAL030W, strain snc1, stronger effect = lower value 1.01 | locus YBL061C, strain skt5, stronger effect = lower value 1 | locus YBR009C, strain hhf1, stronger effect = lower value 1 | locus YBR021W, strain FUR4, stronger effect = lower value 1.02 | locus YBR023C, strain chs3, stronger effect = lower value 0.992 | locus YBR171W, strain sec66, stronger effect = lower value 1.01 | locus YBR229C, strain ROT2, stronger effect = lower value 1.01 | locus YBR231C, strain swc5, stronger effect = lower value 1.01 | locus YBR279W, strain paf1, stronger effect = lower value 1 | locus YCL011C, strain gbp2, stronger effect = lower value 1.01 | locus YCL016C, strain dcc1, stronger effect = lower value 0.992 | locus YCL029C, strain bik1, stronger effect = lower value 1.01 | locus YCL069W, strain vba3, stronger effect = lower value 1 | locus YCR088W, strain abp1, stronger effect = lower value 1 | locus YDL005C, strain med2, stronger effect = lower value 1 | locus YDL035C, strain GPR1, stronger effect = lower value 1.02 | locus YDL040C, strain nat1, stronger effect = lower value 1.01 | locus YDL074C, strain BRE1, stronger effect = lower value 0.997 | locus YDL101C, strain DUN1, stronger effect = lower value 1 | locus YDL134C, strain PPH21, stronger effect = lower value 0.994 | locus YDL185W, strain tfp1, stronger effect = lower value 1.01 | locus YDL192W, strain arf1, stronger effect = lower value 1.01 | locus YDR001C, strain nth1, stronger effect = lower value 1.02 | locus YDR069C, strain doa4, stronger effect = lower value 1.01 | locus YDR101C, strain arx1, stronger effect = lower value 1.01 | locus YDR137W, strain rgp1, stronger effect = lower value 1.04 | locus YDR150W, strain NUM1, stronger effect = lower value 0.999 | locus YDR159W, strain sac3, stronger effect = lower value 1.01 | locus YDR162C, strain NBP2, stronger effect = lower value 0.988 | locus YDR195W, strain ref2 0.988 | locus YDR297W, strain sur2, stronger effect = lower value 1.01 | locus YDR318W, strain mcm21, stronger effect = lower value 1.02 | locus YDR334W, strain swr1, stronger effect = lower value 1.02 | locus YDR335W, strain msn5, stronger effect = lower value 1 | locus YDR388W, stronger effect = lower value 1.02 | locus YDR392W, strain spt3, stronger effect = lower value 0.922 | locus YDR502C, strain sam2, stronger effect = lower value 0.996 | locus YEL003W, strain gim4, stronger effect = lower value 1 | locus YEL037C, strain rad23, stronger effect = lower value 1.01 | locus YEL061C, strain CIN8 (second series), stronger effect = lower value 1.01 | locus YEL061C, strain CIN8, stronger effect = lower value 1 | locus YER015W, strain faa2, stronger effect = lower value 0.987 | locus YER016W, strain bim1, stronger effect = lower value 1 | locus YER110C, stronger effect = lower value 1.03 | locus YER111C, strain swi4, stronger effect = lower value 0.999 | locus YER155C, strain BEM2 (second series), stronger effect = lower value 0.887 | locus YER155C, strain BEM2, stronger effect = lower value 0.998 | locus YER167W, strain BCK2, stronger effect = lower value 1.01 | locus YFR010W, strain ubp6, stronger effect = lower value 1.02 | locus YGL078C, strain dbp3, stronger effect = lower value 0.996 | locus YGL086W, strain mad1, stronger effect = lower value 1.03 | locus YGL167C, strain pmr1, stronger effect = lower value 0.999 | locus YGL173C, strain kem1, stronger effect = lower value 0.998 | locus YGL227W, strain vid30, stronger effect = lower value 1.01 | locus YGL240W, strain doc1, stronger effect = lower value 0.961 | locus YGL248W, strain PDE1, stronger effect = lower value 0.997 | locus YGL253W, strain hxk2, stronger effect = lower value 1.01 | locus YGR078C, strain PAC10, stronger effect = lower value 0.994 | locus YGR135W, strain pre9, stronger effect = lower value 0.982 | locus YGR229C, strain SMI1, stronger effect = lower value 0.989 | locus YGR252W, strain gcn5, stronger effect = lower value 1.08 | locus YHR013C, strain ard1, stronger effect = lower value 1.06 | locus YHR027C, strain rpn1, stronger effect = lower value 1.01 | locus YHR030C, strain SLT2, stronger effect = lower value 1.01 and 1.05 | locus YHR079C, strain IRE1 (second series), stronger effect = lower value 1.02 | locus YHR079C, strain IRE1, stronger effect = lower value 1.06 | locus YHR094C, strain hxt1, stronger effect = lower value 1.01 | locus YHR129C, strain ARP1, stronger effect = lower value 1 | locus YHR142W, strain chs7, stronger effect = lower value 0.999 | locus YHR200W, strain rpn10, stronger effect = lower value 1.02 | locus YIL066C, strain RNR3, stronger effect = lower value 1.01 | locus YIL073C, strain SPO22, stronger effect = lower value 1.07 | locus YIL125W, strain kgd1, stronger effect = lower value 1.01 | locus YIR030C, strain dcg1, stronger effect = lower value 1.01 | locus YJL092W, strain hpr5, stronger effect = lower value 1 | locus YJL095W, strain BCK1 (second series), stronger effect = lower value 0.997 | locus YJL095W, strain BCK1, stronger effect = lower value 0.996 and 1.02 | locus YJL115W, strain asf1, stronger effect = lower value 1.01 | locus YJL129C, strain trk1, stronger effect = lower value 0.967 | locus YJL134W, strain LCB3, stronger effect = lower value 1 | locus YJL154C, strain vps35, stronger effect = lower value 0.999 | locus YJL164C, strain tpk1, stronger effect = lower value 0.992 | locus YJL166W, strain qcr8, stronger effect = lower value 0.984 | locus YJL168C, strain set2, stronger effect = lower value 1.02 | locus YJL187C, strain SWE1 (second series), stronger effect = lower value 0.995 | locus YJL187C, strain SWE1, stronger effect = lower value 1 | locus YJR043C, strain POL32, stronger effect = lower value 1.03 | locus YJR066W, strain TOR1, stronger effect = lower value 1.01
